Laboratory results from paper PMC7826789 (International Journal of Molecular Sciences, 2021).

How the values were obtained:
Conditions in all cases: Compound Concentration (nM):1000
ERK4 = system: T1, ERK4
T1 construct: gene MAPK4

ERK5 = system: T2, ERK5
T2 construct: gene MAPK7

ERK8 = system: T3, ERK8
T3 construct: gene MAPK15

ERN1 = system: ERN1
FAK = system: T4, FAK
T4 construct: gene PTK2

FER = system: FER
FES = system: FES
FGFR1 = system: FGFR1
FGFR2 = system: FGFR2
FGFR3(G697C) = system: FGFR3(G697C)
FGFR3 = system: FGFR3
FGFR4 = system: FGFR4
FGR = system: FGR
FLT1 = system: FLT1
FLT3(D835H) = system: FLT3(D835H)
FLT3(D835V) = system: FLT3(D835V)
FLT3(D835Y) = system: FLT3(D835Y)
FLT3(ITD) = system: FLT3(ITD)
FLT3(ITD,D835V) = system: FLT3(ITD,D835V)
FLT3(ITD,F691L) = system: FLT3(ITD,F691L)
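Also: KINOMEscan scanMAX binding as percent activity remaining versus control; lower means stronger binding.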

| Compound | Percent Control (ERK4) | Percent Control (ERK5) | Percent Control (ERK8) | Percent Control (ERN1) | Percent Control (FAK) | Percent Control (FER) | Percent Control (FES) | Percent Control (FGFR1) | Percent Control (FGFR2) | Percent Control (FGFR3(G697C)) | Percent Control (FGFR3) | Percent Control (FGFR4) | Percent Control (FGR) | Percent Control (FLT1) | Percent Control (FLT3(D835H)) | Percent Control (FLT3(D835V)) | Percent Control (FLT3(D835Y)) | Percent Control (FLT3(ITD)) | Percent Control (FLT3(ITD,D835V)) | Percent Control (FLT3(ITD,F691L)) |
| --- | --- | --- | --- | --- | --- | --- | --- | --- | --- | --- | --- | --- | --- | --- | --- | --- | --- | --- | --- | --- |
| COc1cccc(-c2c[nH]c3c(N/N=C/c4ccncc4)ncnc23)c1 [GW814408X] | 8.3% | 100% | 2% | 100% | 100% | 100% | 100% | 100% | 100% | 100% | 100% | 100% | 43% | 83% | 27% | 7.5% | 16% | 21% | 3.9% | 43% |
| NS(=O)(=O)c1ccc(N/N=C2\C(=O)Nc3ccc(-c4cnco4)cc32)cc1 [GW276655] | 100% | 98% | 23% | 89% | 68% | 91% | 86% | 85% | 100% | 78% | 100% | 82% | 79% | 80% | 43% | 2.2% | 45% | 44% | 4.3% | 18% |
| CC1=C(C(=O)Nc2ccc3[nH]ncc3c2)C(c2ccc(Cl)c(Cl)c2)CC(=O)N1 (centres unmarked) [GSK299115A] | 100% | 100% | 90% | 80% | 100% | 97% | 96% | 90% | 73% | 94% | 84% | 57% | 86% | 100% | 100% | 75% | 87% | 100% | 80% | 94% |
| Cl.O=C(O[C@H]1CN[C@H](C#Cc2cc3ncnc(Nc4ccc5c(cnn5Cc5ccccc5)c4)c3s2)C1)N1CCOCC1 [GSK200398A] | 99% | 89% | 90% | 88% | 96% | 94% | 95% | 100% | 100% | 86% | 100% | 89% | 96% | 99% | 96% | 87% | 89% | 98% | 88% | 92% |
| CN(C)c1cc2c(Nc3ccc4c(cnn4Cc4ccccc4)c3)ncnc2cn1 [GW282974X] | 100% | 100% | 87% | 52% | 85% | 100% | 81% | 97% | 97% | 93% | 100% | 84% | 73% | 94% | 85% | 59% | 100% | 82% | 100% | 100% |
| NS(=O)(=O)c1ccc(N/N=C2\C(=O)Nc3ccc(Cl)cc32)cc1 [GW280670X] | 100% | 100% | 59% | 100% | 100% | 90% | 100% | 100% | 100% | 100% | 100% | 100% | 100% | 100% | 83% | 31% | 100% | 59% | 60% | 36% |
| CCS(=O)(=O)c1ccc(OC)c(Nc2ncc(-c3cccc(F)c3)o2)c1 [GW621970X] | 100% | 100% | 100% | 100% | 100% | 100% | 100% | 25% | 22% | 7.2% | 11% | 87% | 24% | 45% | 0.6% | 0% | 39% | 5.8% | 0% | 25% |
| Cl.O=C(Nc1ccc(Oc2ccc3[nH]c(NC(=O)c4ccccc4)nc3c2)cc1)Nc1cc(C(F)(F)F)ccc1F [GW709042A] | 91% | 94% | 64% | 100% | 100% | 77% | 94% | 76% | 68% | 100% | 100% | 100% | 82% | 5.1% | 2.8% | 28% | 14% | 3.7% | 95% | 56% |
| COc1cc(C=NNc2ncnc3c2cnn3-c2ccccc2)ccc1O [GW513184X] | 37% | 100% | 22% | 100% | 100% | 100% | 100% | 100% | 100% | 100% | 100% | 100% | 80% | 100% | 12% | 3% | 9.4% | 30% | 16% | 46% |
| CC1=C(C(=O)Nc2ccc3[nH]ncc3c2)C(c2ccc3ccccc3c2)CC(=O)N1 (centres unmarked) [GSK270822A] | 100% | 100% | 100% | 78% | 100% | 77% | 84% | 72% | 66% | 78% | 73% | 58% | 76% | 89% | 94% | 65% | 78% | 100% | 73% | 79% |
| NS(=O)(=O)c1ccc(N/N=C2\C(=O)Nc3ccc(C(=O)NCc4ccncc4)cc32)cc1 [GW300657X] | 100% | 39% | 4% | 57% | 86% | 100% | 100% | 91% | 80% | 100% | 82% | 100% | 100% | 80% | 52% | 0% | 46% | 64% | 0.6% | 17% |
| CC(C)COC(=O)c1ccc2c(c1)/C(=C/Nc1ccc(S(N)(=O)=O)cc1)C(=O)N2 [GW416981X] | 100% | 100% | 1.8% | 100% | 100% | 100% | 100% | 100% | 100% | 100% | 100% | 100% | 99% | 83% | 1.6% | 0% | 1.1% | 3% | 0% | 0% |
| COc1cc(/C=N/Nc2ncnc3[nH]ncc23)ccc1O [GW578748X] | 72% | 100% | 93% | 53% | 100% | 100% | 100% | 81% | 100% | 88% | 100% | 100% | 63% | 89% | 25% | 0.2% | 25% | 43% | 4.5% | 11% |
| Cl.O=S1CCN(Cc2ccc(-c3ccc4ncnc(Nc5ccc(OCc6ccccc6)c(F)c5)c4c3)o2)CC1 [GW576924A] | 100% | 100% | 100% | 100% | 100% | 100% | 100% | 100% | 100% | 100% | 100% | 100% | 100% | 100% | 100% | 99% | 83% | 100% | 100% | 100% |
| O=C(Nc1n[nH]c2nc(-c3ccc(O)cc3)c(Br)cc12)C1CC1 [SB-725317] | 100% | 2.4% | 27% | 93% | 100% | 100% | 100% | 100% | 100% | 100% | 100% | 100% | 100% | 89% | 29% | 2.9% | 33% | 68% | 35% | 37% |
| COc1cc2ncn(-c3cc(O[C@H](C)c4ccccc4Cl)c(C(N)=O)s3)c2cc1OC [GSK237701A] | 100% | 100% | 84% | 88% | 100% | 100% | 95% | 65% | 58% | 63% | 57% | 100% | 67% | 69% | 11% | 0% | 28% | 33% | 5.9% | 21% |
| C/C(Nc1ccc(S(N)(=O)=O)cc1)=C1/C(=O)Nc2ccccc21 [GW335962X] | 100% | 100% | 100% | 88% | 93% | 88% | 84% | 86% | 93% | 100% | 97% | 100% | 78% | 100% | 87% | 0.3% | 76% | 100% | 0.8% | 3% |
| COc1cc2ncnc(Nc3ccc4c(cnn4Cc4ccccc4)c3)c2cc1OC.Cl [GW282449A] | 100% | 100% | 100% | 96% | 100% | 100% | 100% | 100% | 100% | 100% | 100% | 100% | 68% | 100% | 68% | 34% | 83% | 96% | 90% | 100% |
| CCc1ccc(Oc2nccc(-c3c(-c4ccc(F)cc4)ncn3C3CCNCC3)n2)cc1 [SB-242719] | 100% | 100% | 100% | 75% | 100% | 67% | 97% | 100% | 100% | 91% | 100% | 91% | 87% | 100% | 88% | 100% | 100% | 99% | 89% | 93% |
